This passage reports binding signal results from patent publication US20140271602, “NUCLEOTIDE-SPECIFIC RECOGNITION SEQUENCES FOR DESIGNER TAL EFFECTORS” (THE BROAD INSTITUTE INC., published 2014).

Changes are numbered by the printed parent chain.

Common to all, as to assay: cell_activity; luciferase reporter
What all share (conditions): tags: VP64, 2A-GFP; dsDNA, one strand shown

Assay [1] addresses T1, TALE2-HN (CACNA1C site 2 activator) (Xanthomonas (engineered), UniProt P14727 SEQ:1-983).
T1 chain: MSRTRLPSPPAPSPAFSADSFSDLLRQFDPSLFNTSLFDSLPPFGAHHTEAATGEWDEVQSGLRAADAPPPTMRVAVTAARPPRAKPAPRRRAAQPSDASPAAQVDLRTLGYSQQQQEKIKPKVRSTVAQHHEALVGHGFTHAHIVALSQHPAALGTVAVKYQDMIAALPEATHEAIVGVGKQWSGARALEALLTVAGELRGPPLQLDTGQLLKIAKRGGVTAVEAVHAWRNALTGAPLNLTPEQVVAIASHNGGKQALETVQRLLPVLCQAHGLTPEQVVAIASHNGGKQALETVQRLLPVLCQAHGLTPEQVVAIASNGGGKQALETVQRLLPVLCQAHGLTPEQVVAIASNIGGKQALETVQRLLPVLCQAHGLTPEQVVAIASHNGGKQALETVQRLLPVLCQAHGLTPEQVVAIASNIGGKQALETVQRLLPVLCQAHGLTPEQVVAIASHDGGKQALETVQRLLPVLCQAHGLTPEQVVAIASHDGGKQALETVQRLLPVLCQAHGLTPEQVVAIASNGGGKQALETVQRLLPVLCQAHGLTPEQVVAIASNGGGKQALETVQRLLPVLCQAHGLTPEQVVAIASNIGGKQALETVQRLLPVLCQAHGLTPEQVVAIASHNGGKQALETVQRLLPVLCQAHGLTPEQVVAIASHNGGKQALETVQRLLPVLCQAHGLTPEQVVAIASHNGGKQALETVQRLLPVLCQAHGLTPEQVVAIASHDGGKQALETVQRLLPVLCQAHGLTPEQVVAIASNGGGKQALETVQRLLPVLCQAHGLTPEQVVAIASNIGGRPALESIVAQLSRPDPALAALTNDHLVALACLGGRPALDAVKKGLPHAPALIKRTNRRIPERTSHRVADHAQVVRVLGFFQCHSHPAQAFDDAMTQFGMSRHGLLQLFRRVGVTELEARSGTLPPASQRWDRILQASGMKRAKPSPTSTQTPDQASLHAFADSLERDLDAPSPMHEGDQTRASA

The target of assay [2] is T2, TALE2-NH (CACNA1C site 2 activator) (Xanthomonas (engineered), UniProt P14727 SEQ:1-983).
T2 chain: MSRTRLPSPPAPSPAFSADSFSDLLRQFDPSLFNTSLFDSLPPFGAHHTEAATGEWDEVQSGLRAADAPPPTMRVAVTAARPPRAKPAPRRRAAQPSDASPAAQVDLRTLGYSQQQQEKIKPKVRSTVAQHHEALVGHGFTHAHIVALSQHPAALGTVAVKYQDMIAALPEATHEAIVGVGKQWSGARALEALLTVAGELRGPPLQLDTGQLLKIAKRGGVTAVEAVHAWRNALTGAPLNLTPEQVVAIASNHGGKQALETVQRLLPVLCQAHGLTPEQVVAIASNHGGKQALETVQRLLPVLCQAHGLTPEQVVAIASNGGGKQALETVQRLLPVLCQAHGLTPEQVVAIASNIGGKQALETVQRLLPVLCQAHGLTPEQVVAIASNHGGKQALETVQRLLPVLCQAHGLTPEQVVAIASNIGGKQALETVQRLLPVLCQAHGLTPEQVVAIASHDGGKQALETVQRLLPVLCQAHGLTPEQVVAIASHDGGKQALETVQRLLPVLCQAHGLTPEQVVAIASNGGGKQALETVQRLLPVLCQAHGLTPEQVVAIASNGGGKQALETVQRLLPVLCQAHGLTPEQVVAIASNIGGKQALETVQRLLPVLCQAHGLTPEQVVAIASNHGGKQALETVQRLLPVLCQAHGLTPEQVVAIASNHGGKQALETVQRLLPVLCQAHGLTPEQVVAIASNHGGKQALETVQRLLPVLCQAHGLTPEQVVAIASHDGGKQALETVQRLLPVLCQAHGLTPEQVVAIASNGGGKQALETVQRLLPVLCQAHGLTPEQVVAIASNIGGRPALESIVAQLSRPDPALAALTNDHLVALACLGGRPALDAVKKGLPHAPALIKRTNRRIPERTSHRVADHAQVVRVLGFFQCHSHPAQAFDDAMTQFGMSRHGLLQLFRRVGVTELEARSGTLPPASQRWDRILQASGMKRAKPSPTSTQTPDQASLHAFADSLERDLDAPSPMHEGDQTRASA

The target in assay [3] is T3, TALE2-NK (CACNA1C site 2 activator) (Xanthomonas (engineered), UniProt P14727 SEQ:1-983).
T3 chain: T2 chain with H253K, H287K, H389K, H627K, H661K, H695K

In assay [4] the target is T4, TALE1-NN (CACNA1C site 1 activator) (Xanthomonas (engineered), UniProt P14727 SEQ:1-983).
T4 chain: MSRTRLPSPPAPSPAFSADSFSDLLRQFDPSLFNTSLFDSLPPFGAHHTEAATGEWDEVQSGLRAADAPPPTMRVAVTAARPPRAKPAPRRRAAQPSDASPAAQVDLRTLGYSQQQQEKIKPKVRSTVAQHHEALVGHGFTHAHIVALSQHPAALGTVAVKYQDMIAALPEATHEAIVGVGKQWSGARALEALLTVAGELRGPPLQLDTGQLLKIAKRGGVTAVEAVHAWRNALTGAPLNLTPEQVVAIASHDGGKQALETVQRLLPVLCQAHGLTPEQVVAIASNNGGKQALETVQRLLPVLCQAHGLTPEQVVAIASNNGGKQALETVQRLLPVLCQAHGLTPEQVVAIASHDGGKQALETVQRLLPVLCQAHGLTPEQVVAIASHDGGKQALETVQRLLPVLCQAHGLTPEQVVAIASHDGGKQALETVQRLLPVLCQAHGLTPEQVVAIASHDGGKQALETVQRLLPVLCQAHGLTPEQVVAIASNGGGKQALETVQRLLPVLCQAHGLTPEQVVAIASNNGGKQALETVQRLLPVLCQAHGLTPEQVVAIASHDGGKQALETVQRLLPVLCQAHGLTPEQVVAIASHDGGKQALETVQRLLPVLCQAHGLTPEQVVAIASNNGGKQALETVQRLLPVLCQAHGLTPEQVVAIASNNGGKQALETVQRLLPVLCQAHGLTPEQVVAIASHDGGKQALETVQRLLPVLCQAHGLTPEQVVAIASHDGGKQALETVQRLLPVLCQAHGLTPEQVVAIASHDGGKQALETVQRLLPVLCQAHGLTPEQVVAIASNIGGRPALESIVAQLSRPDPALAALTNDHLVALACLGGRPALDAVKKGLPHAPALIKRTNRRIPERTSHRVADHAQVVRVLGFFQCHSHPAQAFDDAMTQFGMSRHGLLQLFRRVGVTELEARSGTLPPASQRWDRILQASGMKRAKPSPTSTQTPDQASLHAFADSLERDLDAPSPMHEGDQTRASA

Assay [5] has as its target T5, TALE1-NK (CACNA1C site 1 activator) (Xanthomonas (engineered), UniProt P14727 SEQ:1-983).
T5 chain: T4 chain with N287K, N321K, N525K, N627K, N661K

Regarding TAATAGACCTTAGGGCTA, the binding signal is 13.9 % reduction vs wild-type site in assay [1], 66.1 % reduction vs wild-type site in assay [2] and 36.3 % reduction vs wild-type site in assay [3].
In the case of TCAACCCCTGCCGGCCCA, the figures for the binding signal in assay [4] and in assay [5] were 35.4 % reduction vs wild-type site and 40.3 % reduction vs wild-type site, respectively.
As to TAATAAACCTTAAAACTA, the binding signal in assay [2] was < 10 % of wild-type site activation.
